Measured values from PubChem BioAssay AID1159580 (chemical genetic matrix, 2015).
About 2,000 (36%) of roughly 5,500 compounds were called active. About 18% were inconclusive and are not listed. No stated cut-off is given here; in the data, active means normalized growth mostly below about 0.91 (no sharp cut-off); inconclusive means no clear call, values can overlap the other calls; inactive means mostly above about 0.92. The list shows a part of the results.

Test: chemical genetic growth profiling, strain panel (AID 1159580);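 further: tested at 20 µM; growth read once vehicle control cultures reached saturation at 30 °C; 1 = growth at the plate median or of vehicle wells; lower values mean less growth of the strain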
Settings: S. cerevisiae deletion strains, growth OD
[1] = locus YAR019C, strain CDC15, hits give low values
[2] = locus YBL105C, strain PKC1, hits give low values
[3] = locus YBR135W, strain CKS1, hits give low values
[4] = locus YBR136W, strain MEC1, hits give low values
[5] = locus YBR160W, strain CDC28, hits give low values
[6] = locus YDL017W, strain CDC7, hits give low values
[7] = locus YDL028C, strain MPS1, hits give low values
[8] = locus YDL101C, strain DUN1, hits give low values
[9] = locus YDL108W, strain KIN28, hits give low values
[10] = locus YDL132W, strain cdc53, hits give low values
[11] = locus YDL214C, strain PRR2, hits give low values
[12] = locus YDR052C, strain DBF4, hits give low values
[13] = locus YDR054C, strain cdc34, hits give low values
[14] = locus YDR226W, strain ADK1, hits give low values
[15] = locus YDR477W, strain SNF1, hits give low values
[16] = locus YER123W, strain YCK3, hits give low values
[17] = locus YER133W, strain GLC7, hits give low values
[18] = locus YFL009W, strain cdc4, hits give low values
[19] = locus YFL029C, strain CAK1, hits give low values
[20] = locus YFR003C, strain YPI1, hits give low values
[21] = locus YFR019W, strain FAB1, hits give low values
[22] = locus YFR028C, strain CDC14, hits give low values
[23] = locus YGR040W, strain KSS1, hits give low values
[24] = locus YGR052W, strain FMP48, hits give low values
[25] = locus YGR092W, strain DBF2, hits give low values
[26] = locus YHR030C, strain SLT2, hits give low values
[27] = locus YHR079C, strain IRE1, hits give low values
[28] = locus YHR082C, strain KSP1, hits give low values
[29] = locus YHR205W, strain SCH9, hits give low values
[30] = locus YIL147C, strain SLN1, hits give low values
[31] = locus YJL095W, strain BCK1, hits give low values
[32] = locus YJL128C, strain PBS2, hits give low values
[33] = locus YJL157C, strain FAR1, hits give low values
[34] = locus YJR016C, strain ILV3, hits give low values
[35] = locus YJR066W, strain TOR1 (second series), hits give low values
[36] = locus YJR066W, strain TOR1, hits give low values
[37] = locus YKL048C, strain ELM1, hits give low values
[38] = locus YKL067W, strain YNK1, hits give low values
[39] = locus YKL101W, strain HSL1, hits give low values
[40] = locus YKL193C, strain SDS22, hits give low values
[41] = locus YKL203C, strain TOR2, hits give low values
[42] = locus YLR113W, strain HOG1, hits give low values
[43] = locus YLR133W, strain CKI1, hits give low values
[44] = locus YLR403W, strain SFP1, hits give low values
[45] = locus YML070W, strain DAK1, hits give low values
[46] = locus YMR001C, strain CDC5, hits give low values
[47] = locus YMR205C, strain PFK2 (second series), hits give low values
[48] = locus YMR277W, strain FCP1, hits give low values
[49] = locus YNL006W, strain LST8, hits give low values
[50] = locus YNL020C, strain ARK1, hits give low values
[51] = locus YNL161W, strain CBK1, hits give low values
[52] = locus YNL183C, strain NPR1, hits give low values
[53] = locus YNL207W, strain RIO2, hits give low values
[54] = locus YNL222W, strain SSU72, hits give low values
[55] = locus YNL307C, strain MCK1 (second series), hits give low values
[56] = locus YOL078W, strain AVO1, hits give low values
[57] = locus YOL136C, strain PFK27, hits give low values
[58] = locus YOR061W, strain CKA2, hits give low values
[59] = locus YOR119C, strain RIO1, hits give low values
[60] = locus YOR231W, strain MKK1, hits give low values
[61] = locus YOR329C, strain SCD5, hits give low values
[62] = locus YPL031C, strain PHO85, hits give low values
[63] = locus YPL153C, strain RAD53, hits give low values
[64] = locus YPL204W, strain HRR25, hits give low values
[65] = locus YPL209C, strain IPL1, hits give low values
[66] = locus YPL256C, strain CLN2, hits give low values
[67] = locus YPR025C, strain CCL1, hits give low values
[68] = locus YPR106W, strain ISR1, hits give low values
[69] = locus YPR111W, strain DBF20, hits give low values
[70] = strain NNK1, hits give low values
[71] = strain TSCII, hits give low values

Measured: normalized growth

O=S(=O)(Nc1cc(Cl)c(Cl)cc1Cl)c1cc(C(F)(F)F)cc(C(F)(F)F)c1
active: [26] 0.71 | [42] 0.818 | [66] 0.813
inactive: [1] 0.957 | [2] 0.956 | [3] 0.961 | [4] 0.954 | [5] 0.946 | [6] 0.959 | [7] 0.962 | [8] 0.972 | [9] 0.966 | [10] 0.963 | [11] 0.924 | [12] 0.941 | [13] 0.953 | [14] 0.956 | [15] 0.919 | [16] 0.882 | [17] 0.937 | [18] 0.959 | [19] 0.955 | [20] 0.964 | [21] 0.916 | [22] 0.958 | [23] 0.9 | [24] 0.913 | [25] 0.892 | [27] 0.897 | [28] 0.899 | [29] 0.946 | [30] 0.963 | [31] 0.963 | [32] 0.969 | [33] 0.892 | [34] 0.968 | [35] 0.92 | [36] 0.976 | [37] 0.906 | [38] 0.935 | [39] 0.902 | [40] 0.963 | [41] 0.955 | [43] 0.903 | [44] 0.916 | [45] 0.911 | [46] 0.96 | [47] 0.954 | [48] 0.963 | [49] 0.966 | [50] 0.89 | [51] 0.962 | [52] 0.916 | [53] 0.948 | [54] 0.962 | [55] 0.874 | [56] 0.959 | [57] 0.871 | [58] 0.93 | [59] 0.983 | [60] 0.913 | [61] 0.963 | [62] 0.917 | [63] 0.921 | [64] 0.881 | [65] 0.952 | [67] 0.962 | [68] 0.946 | [69] 0.944 | [70] 0.956 | [71] 0.956

O=S(=O)(NCc1ccc(C(F)(F)F)cc1)c1cccc(C(F)(F)F)c1
inactive: [1] 0.985 | [2] 0.986 | [3] 0.982 | [4] 0.985 | [5] 0.988 | [6] 0.989 | [7] 0.98 | [8] 0.987 | [9] 0.983 | [10] 0.973 | [11] 0.945 | [12] 0.987 | [13] 0.985 | [14] 0.99 | [15] 0.956 | [16] 0.908 | [17] 0.948 | [18] 0.974 | [19] 0.977 | [20] 0.983 | [21] 0.981 | [22] 0.983 | [23] 0.958 | [24] 0.97 | [25] 0.942 | [26] 0.883 | [27] 0.886 | [28] 1.04 | [29] 0.943 | [30] 0.984 | [31] 0.869 | [32] 0.917 | [33] 0.954 | [34] 0.984 | [35] 0.922 | [36] 1.02 | [37] 0.976 | [38] 0.96 | [39] 0.936 | [40] 0.983 | [41] 1.01 | [43] 0.976 | [44] 0.971 | [45] 0.921 | [46] 0.987 | [47] 0.948 | [48] 0.984 | [49] 0.98 | [50] 0.964 | [51] 0.985 | [52] 1.04 | [53] 0.987 | [54] 0.983 | [55] 0.954 | [56] 0.987 | [57] 0.916 | [58] 0.987 | [59] 1.02 | [60] 0.952 | [61] 0.987 | [62] 0.95 | [63] 0.937 | [64] 0.918 | [65] 0.986 | [66] 0.885 | [67] 0.981 | [68] 0.979 | [69] 0.97 | [70] 0.984 | [71] 0.995
active: [42] 0.802
